Compound activity as filed in PubChem.
KKLEB cytotox: reduces viability of KKLEB cystic fibrosis airway cells. 360,000 compounds, 0.36% hits. KKLEB CF airway cells viability, ATPlite luminescence, overnight; hits give low values; cells stimulated with P. aeruginosa culture filtrate. activity change (cytotoxicity), % at 5 µM;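 active means corrected activity change at or below -50% at 5 µM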
CF NFkB block: inhibitors of cystic fibrosis induced NF-kB; inhibition, % at 5 µM; AID 588850; KKLEB NF-kB-GFP reporter, PAF-induced, GFP fluorescence overnight; 360,000 compounds, 0.86% hits;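 active means at least 50% inhibition at 5 µM, scaled per plate between neutral and stimulator controls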;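 further: PAF is a Pseudomonas aeruginosa culture filtrate used as stimulus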
HSP90 inh: blocks HSP90-mediated luciferase refolding in reticulocyte lysate; Rabbit reticulocyte lysate, luciferase refolding luminescence, 3 h; inhibition, % at 5.6 µM; 290,000 compounds, 0.91% hits;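 active means inhibition above the screen-wide mean plus 3 SD, computed separately per campaign, cut at about 16% in these data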;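 further: inhibitors lower the luminescence because luciferase stays unfolded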
Mdm2 MdmX PPI: inhibitors of human Mdm2/MdmX interaction; AID 485346; SaOS-2 split-luciferase Mdm2/MdmX complementation, luminescence; inhibition, % at 8 µM; 330,000 compounds, 3% hits;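 active means inhibition of at least 50% at 8 µM in the primary screen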
Target sequence (O15151 whole entry, looked up): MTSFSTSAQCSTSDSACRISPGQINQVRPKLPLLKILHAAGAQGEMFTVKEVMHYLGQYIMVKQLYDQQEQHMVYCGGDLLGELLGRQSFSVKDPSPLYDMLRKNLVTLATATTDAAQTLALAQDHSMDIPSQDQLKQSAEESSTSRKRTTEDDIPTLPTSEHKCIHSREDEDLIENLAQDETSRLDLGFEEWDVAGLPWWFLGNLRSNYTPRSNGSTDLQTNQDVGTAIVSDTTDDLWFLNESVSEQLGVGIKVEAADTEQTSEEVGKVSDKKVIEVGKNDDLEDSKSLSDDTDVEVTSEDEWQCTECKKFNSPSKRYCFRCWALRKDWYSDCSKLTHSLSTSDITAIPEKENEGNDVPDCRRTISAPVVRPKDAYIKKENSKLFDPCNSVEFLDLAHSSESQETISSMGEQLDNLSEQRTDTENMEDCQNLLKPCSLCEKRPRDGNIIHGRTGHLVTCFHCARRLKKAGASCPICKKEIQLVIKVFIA
Target sequence (Q00987 whole entry, looked up): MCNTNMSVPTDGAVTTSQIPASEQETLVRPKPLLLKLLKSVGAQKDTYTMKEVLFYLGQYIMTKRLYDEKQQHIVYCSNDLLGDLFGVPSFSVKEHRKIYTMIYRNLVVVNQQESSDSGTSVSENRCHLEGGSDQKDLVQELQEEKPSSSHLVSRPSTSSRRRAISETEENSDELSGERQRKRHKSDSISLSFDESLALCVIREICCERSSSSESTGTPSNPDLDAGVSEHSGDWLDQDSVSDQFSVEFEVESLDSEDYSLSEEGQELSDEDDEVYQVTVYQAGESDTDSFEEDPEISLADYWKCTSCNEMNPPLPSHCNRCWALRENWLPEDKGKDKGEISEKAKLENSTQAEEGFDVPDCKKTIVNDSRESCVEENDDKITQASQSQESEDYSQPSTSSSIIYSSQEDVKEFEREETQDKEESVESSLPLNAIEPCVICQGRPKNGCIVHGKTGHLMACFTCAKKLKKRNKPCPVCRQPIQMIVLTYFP
LGR2 inh: blocks bursicon-induced cAMP signaling via Drosophila LGR2. HEK293 LGR2, CRE-luciferase, bursicon-stimulated, 4 h. inhibition, % at 9.99 µM. 380,000 compounds, 0.35% hits;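 active means drop in luminescence signal, shown as inhibition above about 50% in the replicate tests, limit read from the data, passing the limit was not always enough; inconclusive means probably only some replicates passing the limit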;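 further: agonist challenge used bursicon conditioned medium at about half maximal strength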
Peg3 promoter: inhibitors of Peg3 promoter | 360,000 compounds, 1.7% hits | inhibition, % at 20 µM | AID 588405 | HeLa PEG-Prom luciferase reporter, luminescence, overnight;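 active means inhibition of at least 50% at 20 µM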
Mdm2-MdmX conf: human Mdm2/MdmX binding inhibition, confirmed; shares compounds with Mdm2 MdmX PPI; luminescent assay; inhibition, % at 8 µM; 10,000 compounds, 55% hits; AID 489028; in the data active means inhibition above about 40%
Full FLuc ctr: full-length luciferase inhibition in Mdm2/MdmX counter-screen; SaOS-2 full-length luciferase counterscreen, luminescence; 6,200 compounds, 77% hits; shares compounds with Mdm2 MdmX PPI; inhibition, % at 8 µM;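 active means mean inhibition at 8 µM reaching about 37%, which flags the compound as non-specific, limit read from the data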;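 further: p53-null SaOS-2 cells with luciferase driven by a doxycycline-inducible promoter; compound on cells about two nights before reading with doxycycline added after day one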
A number is an active result; – = inactive; ? = inconclusive; · = not tested or not shown. A selection: hits, their analogues and other compounds. The true share with any hit is near 3.6%.

SMILES	KKLEB cytotox	CF NFkB block	HSP90 inh	Mdm2 MdmX PPI	LGR2 inh	Peg3 promoter	Mdm2-MdmX conf	Full FLuc ctr
O=C(Nc1nc2ccccc2s1)c1cc(-c2ccccc2)nn1-c1ccccc1	–	–	–	86	–	–	47	110
CC(C)C[C@@H](CN1CCC[C@@H]1CN1C(=O)C(=O)NC[C@@H]1Cc1ccccc1)N1C[C@H](Cc2ccccc2)N(CC2CCCCC2)C(=O)C1=O	·	·	·	·	–	·	·	·
CN1CCN(C(=O)c2ccc(COc3ccc(C(C)(C)C)cc3)o2)CC1	–	–	–	–	·	–	·	·
CO[C@H]1CN(C)C(=O)c2cc(NC(=O)c3ccc(F)cc3)ccc2OC[C@@H](C)N(C(C)=O)C[C@@H]1C	·	·	·	·	–	·	·	·
Cc1cc(C)n2nc(N)c(N=Nc3ccc4c(c3)OCO4)c2n1	–	–	–	57	–	–	–	·
CC(C)NC(=O)N(C)C[C@H]1Oc2c(NC(=O)Nc3ccccc3)cccc2C(=O)N([C@@H](C)CO)C[C@H]1C	·	·	·	·	–	·	·	·
C[C@@H]1CCCCO[C@H](CN(C)C(=O)c2ccncc2)[C@@H](C)CN([C@@H](C)CO)C(=O)c2cc(N(C)C)ccc2O1	·	·	·	·	–	·	·	·
COc1ccc(S(=O)(=O)N2CCCCC2)cc1NC(=O)c1[nH]c(C)c(C(C)=O)c1C	–	–	·	81.9	·	–	59.4	43.0
COc1cccc(-c2nc3c(c(SCC(=O)N4CCOCC4)n2)Cc2c(CO)cnc(C)c2O3)c1	–	–	–	65	·	59	–	71
COc1ccc2c3c([nH]c2c1)[C@@H](CO)N(Cc1ccccc1F)CC31CCN(CC2CC2)CC1	·	·	·	·	–	·	·	·
CO[C@H]1CN(C)C(=O)c2ccc(NC(=O)c3ccccc3)cc2OC[C@@H](C)N(CC2CC2)C[C@H]1C	·	·	·	·	–	·	·	·
CCCc1nc(SCC(=O)N2CCC(Cc3ccccc3)CC2)c2c(=O)n(C)c(=O)n(C)c2n1	–	–	–	60	17	99	42	79
COCCCNC(=O)C[C@H]1C[C@H](C(=O)N2CCOCC2)[C@@]2(C)c3[nH]c4cc(CCC(=O)N(C)C)ccc4c3CCN2C1=O	–	–	·	63.5	–	–	–	·
N#Cc1c(C(F)(F)F)cc(-c2ccc(F)cc2)nc1SCC(=O)O	–	–	–	–	–	–	·	·
Oc1ccc(N=Nc2ccc3c(c2)OCCO3)c2cccnc12	–	–	–	77	–	–	89	53
CCn1c(NC(=O)c2ccc(COc3ccc(C)cc3[N+](=O)[O-])o2)nc2ccccc21	–	–	–	59	–	–	42	94
COc1cc(C#Cc2c(-c3cncn3C)n(C)c3ccc(-c4cnc(OC)nc4)cc23)cc(OC)c1	–	–	·	66	–	–	–	63
c1ccc(-c2noc(-c3cccnc3)n2)nc1	–	–	–	–	·	–	·	·
COC(=O)c1cc(=O)n(CCc2ccccc2F)c(=Nc2ccc(F)c(Cl)c2)s1	–	–	–	73.5	–	91.0	–	·
COC(=O)[C@@]12CCCCN1[C@H](c1ccc(-c3cccc(Cl)c3)c(OC)c1)[C@@H]1C(=O)N(C)C(=O)[C@@H]12	–	–	·	72.5	–	–	–	·
COc1ccc(C2c3ccc4ccccc4c3Oc3ncn(CCCN(C)C)c(=N)c32)cc1 (stereo not drawn)	–	–	–	100.3	–	112.1	100.2	51.2
CCCc1ccc(C(C)NC(=S)NCc2ccc(F)cc2)cc1 (stereo not drawn)	–	–	–	–	–	–	·	·
CN(C)C(=O)CCc1ccc2c3c([nH]c2c1)[C@]1(CCc2ccccc2)[C@@H](C(=O)N2CCCCC2)C[C@H](CC(=O)NCc2ccco2)C(=O)N1CC3	–	–	·	97.8	–	–	74.0	51.4
CCCCCC(=O)N/N=C(\C)c1ccccn1	–	–	–	60.5	·	–	–	·
CCOc1cc(N2CCOCC2)c(OCC)cc1NC(=O)c1[nH]c(C)c(C(C)=O)c1C	–	–	·	56.5	–	–	–	86.3
SMILES	KKLEB cytotox	CF NFkB block	HSP90 inh	Mdm2 MdmX PPI	LGR2 inh	Peg3 promoter	Mdm2-MdmX conf	Full FLuc ctr
CC(C)(C)OC(=O)CNC(=O)c1[nH]cnc1C(=O)NCC(=O)OCc1ccccc1	–	–	–	–	–	–	·	·
O=C(C[C@@H]1CC[C@@H]2[C@H](COC[C@H](O)CN2S(=O)(=O)c2ccccc2)O1)NCCN1CCCCC1	·	·	·	·	–	·	·	·
S=C(NCc1cccs1)Nc1cc(Cl)cc(Cl)c1	–	–	–	60.7	–	–	–	·
Cn1nc(-c2ccc(Cl)cc2)c2cc(C(=O)NCCN3CCOCC3)sc21	–	–	–	–	–	–	·	·
CCOc1c(Br)cc(C(N)=O)cc1OC	–	–	–	–	·	–	·	·
COCC(=O)N(C)C[C@H]1Oc2cc(C3=CCCCC3)ccc2S(=O)(=O)N([C@H](C)CO)C[C@@H]1C	·	·	·	·	–	·	·	·
CC(C)Cn1cnc2c(c(-c3ccccc3)c(-c3ccccc3)n2Cc2ccco2)c1=N	–	–	–	91.2	·	104.3	–	·
C=CC(=O)Nc1sc2c(c1C(N)=O)CCCC2	–	–	·	53	·	–	–	·
N=c1n(CCN2CCCCC2)c2ccccc2n1CC(O)c1cccc(Br)c1 (stereo not drawn)	–	–	–	97.8	·	109.8	78.5	–
COc1ccc(-c2csc(NC(=O)CSc3nc4ccccc4c(=O)[nH]3)n2)cc1	–	70.8	–	50.6	–	–	–	·
CCC(=O)N1C[C@@H](C)[C@H](OC)CN(C)C(=O)c2cc(NS(=O)(=O)CC)ccc2OC[C@@H]1C	·	·	·	·	–	·	·	·
COc1cc2nc(NC(=O)c3ccc(Cl)cc3)[nH]c(=O)c2cc1OC	–	–	–	–	·	–	·	·
CCC1CCCCN1CCCNC(=O)c1ccc(/C=C2/Sc3ccccc3NC2=O)cc1 (stereo not drawn)	–	–	–	86	–	99	–	55
CCOC(=O)N1CCN(c2c(F)cc3[nH]c(=S)[nH]c3c2Br)CC1	–	–	–	61.5	·	–	58.2	47.5
CC(=O)c1ccc(NC(=O)COC(=O)c2c3c(nc4ccccc24)/C(=C\c2cccs2)CCC3)cc1	–	–	–	66	–	56	–	·
Cc1ccc(CSc2ncn(-c3ccccc3)n2)cc1	–	–	–	–	·	–	·	·
CCn1c(=O)c2cc(C(=O)Nc3ccccc3OC)sc2c2ccccc21	–	–	–	61.4	–	–	–	73.0
COc1ccc2c3c([nH]c2c1)[C@H](CO)N(C(=O)C1CCC1)CC31CN(S(C)(=O)=O)C1	·	·	·	·	–	·	·	·
CCCCNc1nc(NCc2ccccc2)nc2ccccc12	·	·	·	·	–	·	·	·
COc1ccccc1N1CCN(c2ccnc3cc(Cl)ccc23)CC1	–	–	–	56.0	–	–	64.0	54.9
COc1ccc(NC(=O)CSc2nc(C)c3c(c2C#N)CCCC3)cc1	–	–	–	–	·	–	·	·
COc1ccc(S(=O)(=O)Nc2ccc3c(c2)C(=O)N([C@@H](C)CO)C[C@H](C)[C@H](CN(C)C(=O)Nc2cccc4ccccc24)OCCCC[C@H](C)O3)cc1	·	·	·	·	–	·	·	·
COc1ccc(Nc2nc(-c3sc(NC(C)=O)nc3C)cs2)cc1	·	·	–	–	·	·	·	·
CCOc1ccc2nc(NC(=O)CC3Oc4ccccc4NC3=O)sc2c1 (stereo not drawn)	–	–	–	62.3	–	–	–	63.4
